Reference: PubChem BioAssay (NCATS)
Inconclusive results are not listed. Activity calls are given as the source filed them. Calls follow the shape of the dose curve; as a rule, active = well fitted curve in the direction sought with a large enough effect; inconclusive = small, poorly fitted or top-dose-only effect, or another doubt; inactive = no such curve, though single readings can be large; an effect the other way counts as inactive or inconclusive.

Assays:
[1] = P-glycoprotein substrates identified in KB-8-5-11 adenocarcinoma cell line, qHTS therapeutic library screen (AID 1346987); also: nearly all actives have a fitted effect of over 65% in size
How it was run: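 KB-8-5-11: colchicine-selected sub-line of KB-3-1 over-expressing P-gp; assay medium lacked colchicine. 72 h drug exposure at 37 degree C, CellTiter-Glo.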

[2] = NS1 protein of Zika virus - qHTS assay to identify small molecule inhibitors in human HEK 293 cells (AID 1347053); also: series mostly up to about 46 µM; nearly all actives have a fitted effect of over 55% in size
How it was run: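 HEK 293; 20 h pre-culture, 37 C/5% CO2; cpd 1 h pre-infection; ZIKV MR766, MOI = 0.5, 24 h, 37 C; TR-FRET NS1 readout (two anti-NS1 Abs); norm. to no-virus vs infected.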

[3] = qHTS of pediatric cancer cell lines to identify multiple opportunities for drug repurposing: Primary screen for TC32 cells (AID 1347089); also: nearly all actives have a fitted effect of over 60% in size
How it was run: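 TC32 cells, 500-1,000/well in growth medium, compound-treated 48 h at 37 °C; viability from CellTiter-Glo luminescence. Primary screen: MIPE 11-point (0.78 nM–46 µM final), NPC 8-point (0.59 nM–46 µM final); confirmatory at 11-point dilutions.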

[4] = qHTS of pediatric cancer cell lines to identify multiple opportunities for drug repurposing: Primary screen for DAOY cells (AID 1347090); also: series mostly up to about 46 µM; nearly all actives have a fitted effect of over 55% in size
How it was run: (§1)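 Viability measured as metabolically active cells via CellTiter-Glo luminescence following 48 hours of compound exposure, 11-point dilutions in confirmatory testing. 500-1,000 cells/well plated 5 hours before dosing; controls were DMSO and 2.3 µM bortezomib.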

[5] = qHTS of pediatric cancer cell lines to identify multiple opportunities for drug repurposing: Primary screen for SJ-GBM2 cells (AID 1347091)
How it was run: as §1

[6] = qHTS of pediatric cancer cell lines to identify multiple opportunities for drug repurposing: Primary screen for A673 cells (AID 1347092); also: nearly all actives have a fitted effect of over 45% in size
How it was run: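 A673 cells (500-1,000 cells/well) were treated 48 hours at 37 degrees C with compounds at 11-point (0.78 nM to 46 µM) or 8-point (0.59 nM to 46 µM) dilutions. Viability read by CellTiter-Glo luminescence; concentration-response curves fitted.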

[7] = qHTS of pediatric cancer cell lines to identify multiple opportunities for drug repurposing: Primary screen for SK-N-MC cells (AID 1347093); also: series mostly up to about 46 µM
How it was run: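 Metabolically active cells were quantified by ATP-dependent luminescence (CellTiter-Glo, 15 min at room temperature) following 48 h treatment. Cells had been plated at 500-1,000 per well and settled for 5 h beforehand.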

[8] = qHTS of pediatric cancer cell lines to identify multiple opportunities for drug repurposing: Primary screen for BT-37 cells (AID 1347094); also: series mostly up to about 57 µM
How it was run: (§2)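 Viability was measured as metabolically active cells after 48 hours of treatment, read by CellTiter-Glo luminescence. Compounds were tested at multiple final concentrations, giving concentration-response curves.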

[9] = qHTS of pediatric cancer cell lines to identify multiple opportunities for drug repurposing: Primary screen for NB-EBc1 cells (AID 1347095)
How it was run: as §2

[10] = qHTS of pediatric cancer cell lines to identify multiple opportunities for drug repurposing: Primary screen for U-2 OS cells (AID 1347096); also: nearly all actives have a fitted effect of over 50% in size
How it was run: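 Viability after 48 h compound treatment at 37C, 500-1,000 cells/well, read as ATP luminescence with CellTiter-Glo. Primary screens used 11-point (MIPE, 0.78 nM-46 µM) or 8-point (NPC, 0.59 nM-46 µM) final concentrations; follow-up screens used 11-point dilutions.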

Measured: Potency

[O-][n+]1cccc(CO)c1
inactive: all assays above

c1ccc(CN(CC2=NCCN2)c2ccccc2)cc1
inactive: all assays above

CCCOC(=O)c1ccccc1
inactive: all assays above

CN1CCCCC1CCN1c2ccccc2Sc2ccc(S(C)=O)cc21 (centres undefined)
inactive: all assays above

O=C(O)c1ccccc1-c1ccc(C(F)(F)F)cc1
inactive: all assays above

CC/C=C(\C(=O)N[C@@H]1C(=O)N2C(C(=O)OCOC(=O)C(C)(C)C)=C(COC(N)=O)CS[C@H]12)c1csc(N)n1
inactive: all assays above

CC1=C(C/C=C(\C)CCC[C@H](C)CCC[C@H](C)CCCC(C)C)C(=O)c2ccccc2C1=O
inactive: all assays above

CCOC(=O)c1ccc(O)cc1
not listed: [7]
inactive: all other assays above

CN1CCOC(c2ccccc2)c2ccccc2C1 (centres undefined)
not listed: [7]
inactive: all other assays above

Oc1cccc(O)c1
not listed: [6]
inactive: all other assays above

O=C(O)c1ccccn1
inactive: all assays above

C=CCn1c(=O)n([C@@H]2O[C@H](CO)[C@@H](O)[C@H]2O)c2nc(N)[nH]c(=O)c21
not listed: [7]
inactive: all other assays above

OCC(O)CN1CCN(c2ccccc2)CC1 (centres undefined)
not listed: [6]
inactive: all other assays above

CCOc1ccc2ccccc2c1C(=O)N[C@@H]1C(=O)N2[C@@H]1SC(C)(C)[C@@H]2C(=O)O
not listed: [7]
inactive: all other assays above

CCCCCCCCCCCCOS(=O)(=O)O
not listed: [6]
inactive: all other assays above

O=S(=O)(O)NC1CCCCC1
inactive: all assays above

CC1CC(OC(=O)C(O)c2ccccc2)CC(C)(C)N1C (centres undefined)
not listed: [6]
inactive: all other assays above

O=C(O)[C@@H]1CSCN1
not listed: [6]
inactive: all other assays above

CC(C)(C)C(=O)C(Oc1ccc(Cl)cc1)n1ccnc1 (centres undefined)
inactive: all assays above

Cc1ncc(COP(=O)(O)O)c(C=O)c1O
not listed: [7]
inactive: all other assays above

CCCCOC(=O)c1ccc(O)cc1
not listed: [6]
inactive: all other assays above

CC1(C)S[C@@H]2[C@H](NC(=O)Cc3ccccc3)C(=O)N2[C@H]1C(=O)O (tested in a mixture with another compound)
inactive: all assays above
